The values that follow come from PubChem BioAssay (NCI).

The panel holds about 83,000 compounds, 20% with a hit somewhere; the sample as a whole holds those more often.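 The test compound was applied at a single concentration to cells in 96-well plates for 48 hours, and percent growth was recorded.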 A number with no mark means an inactive call. Activity calls are given as the source filed them. The calls were made as follows: active = growth percent below 10; inactive = the rest.

Holding throughout (experiment): NCI-60 one-dose screen, 48 h (100 = growth as untreated, 0 = no growth, -100 = all killed)
For one assay, the system named is DU-145 prostate. The conditions noted are these: 10 µM unless noted.
A further assay relates to K-562 leukemia. The conditions noted are these: 10 µM unless noted.
In a further assay the test system is MALME-3M melanoma. The conditions noted are these: 10 µM unless noted.
Another assay concerns RXF 393 renal. The note with it: 10 µM unless noted.
The next assay relates to SF-268 CNS. The conditions noted are these: 10 µM unless noted.
For another assay, the system named is SF-295 CNS. The conditions noted are these: 10 µM unless noted.
A further assay deals with SF-539 CNS. The note with it: 10 µM unless noted.
Another assay concerns UACC-257 melanoma. The conditions noted are these: 10 µM unless noted.
Another assay relates to M14 melanoma. The note with it: 10 µM unless noted.
The test system of another assay is HCT-15 colon. The conditions noted are these: 10 µM unless noted.
A further assay relates to HT29 colon. The conditions noted are these: 10 µM unless noted.
Another assay has as its system SNB-75 CNS. The note with it: 10 µM unless noted.
Another assay concerns SNB-19 CNS. The note with it: 10 µM unless noted.
In a further assay the test system is U251 CNS. The note with it: 10 µM unless noted.
A further assay relates to PC-3 prostate. The note with it: 10 µM unless noted.
For the next assay, the system named is SK-MEL-5 melanoma. The note with it: 10 µM unless noted.
The subject of a further assay is UACC-62 melanoma. The note with it: 10 µM unless noted.
A further assay has as its system SK-MEL-28 melanoma. The note with it: 10 µM unless noted.
The test system of a further assay is MDA-MB-231 breast. The conditions noted are these: 10 µM unless noted.
A further assay has as its system LOX IMVI melanoma. The conditions noted are these: 10 µM.

As to `N#Cc1ccc(C(=O)Nn2c(N)cc3ccccc3c2=O)cc1`, the growth is 115% with DU-145 prostate; 89.6% in the assay on K-562 leukemia; 77.9% in the assay with MALME-3M melanoma; 104% in the assay on RXF 393 renal; 106% with SF-268 CNS; 99% in the assay on SF-295 CNS. Also, the growth in the assay with SF-539 CNS is 90%; with UACC-257 melanoma, 99.5%; in the assay on M14 melanoma, 94.5%; with HCT-15 colon it was 103%; with HT29 colon it was 103%; in the assay with SNB-75 CNS, 111%. In addition, the growth is 94.6% in the assay with SNB-19 CNS; 98% in the assay on U251 CNS; 94.6% in the assay with PC-3 prostate; 99.4% with SK-MEL-5 melanoma; 86.1% in the assay on UACC-62 melanoma; 104% in the assay with SK-MEL-28 melanoma.

Take `Cc1ccc(C(=O)C(c2c[nH]c3ccccc23)c2c[nH]c3ccccc23)cc1`: the growth was 4.62% (active) in the assay on DU-145 prostate; 5.78% (active) in the assay with K-562 leukemia; 72.6% in the assay with MALME-3M melanoma; 24.2% with MDA-MB-231 breast; 34% in the assay with RXF 393 renal; 51.5% in the assay on SF-268 CNS. In addition, the growth in the assay with SF-295 CNS is 81.9%; with SF-539 CNS, 70.4%; with UACC-257 melanoma, 76.6%; in the assay with HCT-15 colon, -15.3% (active); in the assay with SNB-75 CNS, 70.1%; in the assay on SNB-19 CNS, 87.4%. Moreover, the growth in the assay on U251 CNS was 21.6%; in the assay on PC-3 prostate, 17.1%; in the assay with SK-MEL-5 melanoma, 83%; with LOX IMVI melanoma it was -78.5% (active); in the assay on SK-MEL-28 melanoma, 19.7%.

As to `O=c1cc(-c2ccccc2)oc2cc(OCCCC[P+](c3ccccc3)(c3ccccc3)c3ccccc3)cc(O)c12`, the growth with DU-145 prostate is -94.8% (active); with K-562 leukemia, -24.1% (active); in the assay with MALME-3M melanoma it was -88% (active); in the assay on MDA-MB-231 breast, -32.2% (active); in the assay on SF-268 CNS, -59% (active); in the assay on SF-295 CNS, -96.1% (active). The growth with SF-539 CNS is -95.7% (active); in the assay with UACC-257 melanoma, -91% (active); in the assay on M14 melanoma it was -70.1% (active); with HCT-15 colon, -94.2% (active); in the assay on SNB-75 CNS, -80.7% (active); in the assay on SNB-19 CNS, -44.5% (active). In addition, the growth in the assay with U251 CNS was -57.4% (active); in the assay with PC-3 prostate, -87.3% (active); in the assay with SK-MEL-5 melanoma, -98.4% (active); in the assay on UACC-62 melanoma, -59.5% (active); in the assay with LOX IMVI melanoma, -90.1% (active); with SK-MEL-28 melanoma it was -98.4% (active).

In the case of `N#Cc1c(-c2ccc(Br)cc2)nc2n[nH]c(-c3ccc(Br)cc3)c2c1-c1ccc(F)cc1`, the growth was 116% in the assay on DU-145 prostate; 76.4% in the assay with K-562 leukemia; 86.2% in the assay with MALME-3M melanoma; 102% with RXF 393 renal; 129% in the assay with SF-268 CNS; 98.9% in the assay on SF-295 CNS. Besides, the growth in the assay with SF-539 CNS was 97.4%; in the assay on UACC-257 melanoma, 103%; with M14 melanoma it was 97.7%; with HCT-15 colon, 98.6%; with HT29 colon, 87.9%; in the assay with SNB-75 CNS it was 94.5%. For the same molecule, the growth in the assay on SNB-19 CNS is 102%; in the assay on U251 CNS, 96.7%; in the assay on PC-3 prostate, 89%; with SK-MEL-5 melanoma, 95.1%; in the assay with UACC-62 melanoma, 87%; in the assay with SK-MEL-28 melanoma, 102%.

For `CSc1ccc(C(=O)Nc2ccc3nnn(/C(C#N)=C/c4ccccn4)c3c2)cc1`, the growth was -40.3% (active) in the assay with DU-145 prostate; -9.85% (active) with K-562 leukemia; -59.3% (active) with MALME-3M melanoma; -95.5% (active) in the assay with RXF 393 renal; 30.5% in the assay with SF-268 CNS; 34.8% with SF-295 CNS. Besides, the growth was -92% (active) in the assay on SF-539 CNS; -38.9% (active) in the assay on UACC-257 melanoma; -73.2% (active) in the assay on M14 melanoma; -41.8% (active) with HCT-15 colon; -86.6% (active) with HT29 colon; 55.9% with SNB-75 CNS. For the same molecule, the growth in the assay with SNB-19 CNS is -3.44% (active); in the assay on U251 CNS, -78.2% (active); in the assay on PC-3 prostate it was 7.72% (active); in the assay with SK-MEL-5 melanoma, -57.2% (active); in the assay on UACC-62 melanoma, -51.3% (active); in the assay with SK-MEL-28 melanoma, -50.2% (active).

As to `Nc1cc2ccccc2c(=O)n1NC(=O)c1ccc(I)cc1`, the growth with DU-145 prostate is 102%; with K-562 leukemia, 90.4%; in the assay with MALME-3M melanoma it was 97.4%; with RXF 393 renal it was 108%; in the assay on SF-268 CNS it was 94.9%; in the assay on SF-295 CNS it was 97.6%. Moreover, the growth was 96.5% in the assay with SF-539 CNS; 93.3% in the assay with UACC-257 melanoma; 102% with M14 melanoma; 102% with HCT-15 colon; 101% in the assay on HT29 colon; 70% with SNB-75 CNS. Also, the growth was 95.6% in the assay with SNB-19 CNS; 97.4% in the assay with U251 CNS; 100% in the assay with PC-3 prostate; 101% in the assay with SK-MEL-5 melanoma; 93.2% in the assay with UACC-62 melanoma; 103% with SK-MEL-28 melanoma.

With `CSc1ccc(NC(=O)c2ccc3nn(/C(C#N)=C/c4ccccn4)nc3c2)cc1`, the growth is -100% (active) in the assay with DU-145 prostate; -13.4% (active) with K-562 leukemia; -89.4% (active) in the assay on MALME-3M melanoma; -94.9% (active) with RXF 393 renal; -40% (active) in the assay with SF-268 CNS; -95.7% (active) in the assay on SF-295 CNS. Besides, the growth was -95% (active) in the assay with SF-539 CNS; -89.3% (active) with UACC-257 melanoma; -86% (active) in the assay with M14 melanoma; -72.1% (active) in the assay on HCT-15 colon; -86.1% (active) in the assay on HT29 colon; 35.1% with SNB-75 CNS. The growth in the assay with SNB-19 CNS was -75.7% (active); in the assay on U251 CNS it was -79.9% (active); in the assay on PC-3 prostate it was -73.7% (active); with SK-MEL-5 melanoma, -92.8% (active); in the assay with UACC-62 melanoma, -96.3% (active); with SK-MEL-28 melanoma, -98.4% (active).

For `O=C(/C=C/c1ccc(-c2ccccc2)cc1)c1nc2ccccc2n1Cc1ccc(Br)cc1`, the growth in the assay with DU-145 prostate was 80.5%; with K-562 leukemia, 36%; in the assay with MALME-3M melanoma, 44%; with RXF 393 renal, 35.3%; with SF-268 CNS, 62.9%; in the assay on SF-295 CNS, 21.9%. Also, the growth is 17.7% with SF-539 CNS; 67.4% with UACC-257 melanoma; 74% with M14 melanoma; 37.3% with HCT-15 colon; 41.6% with HT29 colon; 56.8% with SNB-75 CNS. The growth with SNB-19 CNS was 57.8%; in the assay with U251 CNS, 27.4%; in the assay with PC-3 prostate, 48.2%; with SK-MEL-5 melanoma, 72.2%; in the assay on UACC-62 melanoma it was 50.2%; in the assay with SK-MEL-28 melanoma, 58.5%.
